# Laboratory results published in PubChem BioAssay AID1035472 (Broad Institute, 2014).
# Active and inactive are the calls of the source. The rule behind the calls is not given here.
# Test: HepG2 cell cytotoxicity, dose response, cytotoxicity control, dry powder samples (AID 1035472)
# Details: HepG2 viability, ATP luminescence (CellTiter-Glo), 72 h; series mostly up to 100 µM
structure (smiles),measurement,value
Cn1c(NC(=O)c2ccccc2)nc2c3cnccc3ccc21,outcome,inactive
